Consider 42 sequences from PMC7819943, “Rice protein-binding microarrays: a tool to detect cis-acting elements near promoter regions in rice”.

Whole data set: some 35,000 sequences, median “fluorescence intensity (a.u.)” near 10,000, cut for the highest 2% near 52,000. The full list was thinned out, with the highest values kept by preference.

The target of this assay is T1, OsWOX13 (Oryza sativa, UniProt Q5QMM3 1-267).
T1 sequence: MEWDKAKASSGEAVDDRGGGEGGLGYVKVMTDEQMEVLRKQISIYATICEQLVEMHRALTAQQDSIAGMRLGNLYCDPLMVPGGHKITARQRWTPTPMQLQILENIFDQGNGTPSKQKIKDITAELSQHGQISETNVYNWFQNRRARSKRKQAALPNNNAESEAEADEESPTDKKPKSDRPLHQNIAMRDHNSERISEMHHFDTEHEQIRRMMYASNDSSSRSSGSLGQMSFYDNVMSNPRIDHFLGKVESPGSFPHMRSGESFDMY
The assay can be described thus: protein-binding microarray (RPBM); PBS, 2% BSA, 51.3 ng/ul salmon testes DNA, 50 uM zinc acetate, 200 nM TF, 25 C, 1 h; high values mean tight binding. The settings on record: protein: recombinant; tags: N-terminal polyhistidine and DsRed monomer fusion (pET32a); label: CyDye5-dUTP incorporated in the synthesized complementary strand; 3' TTTTT single-stranded linker to array surface; dsDNA, one strand shown. The gist of the method: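 The binding signal for each feature is its fluorescence intensity in arbitrary units. An Axon 4000B scanner was used to read a custom Agilent array that had been made double-stranded with Cy5-dUTP primer extension, blocked with 2% BSA, incubated at 25 °C for 1 h with 200 nM protein in PBS, 2% BSA, salmon testes DNA and 50 µM zinc acetate, and washed. The protein was an N-terminal polyhistidine–DsRed transcription factor fusion from E. coli BL21-CodonPlus, purified on Ni–NTA.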
Take “ACTAATTACACAGAATGCATGTAAATTACGAGACGAATCTCGGAGTCACCTAGTGCAG”: the binding signal is 31200 fluorescence intensity (a.u.).
The value for “GATTTAAACTGAAACGAACAGATTCTTTGTTCTTTGCATACGGAGTCACCTAGTGCAG” was 9800 fluorescence intensity (a.u.).
The value for “TTGTAAATTACCTGCAAGGAAGAATTAACCAAGATGTCTTCGGAGTCACCTAGTGCAG” was 5040 fluorescence intensity (a.u.); that for “TGTTATAATAGTGTAGATTGATCGATATAATTGTATATGACGGAGTCACCTAGTGCAG” was 3170 fluorescence intensity (a.u.); that for “ATGGATGACTGTGATATGATATCTTACACATCAATGATAGCGGAGTCACCTAGTGCAG” was 7720 fluorescence intensity (a.u.).
The value for “GCTATAAAATTGACTATAATTGATTTGGAGCCGGTAGTTGCGGAGTCACCTAGTGCAG” was 63600 fluorescence intensity (a.u.).
Regarding “ATTTGAAATTTAAATTTTAGCTTTTGCTTTAGTTTATTTGCGGAGTCACCTAGTGCAG”, the binding signal was 8720 fluorescence intensity (a.u.).
For the sequence “ATAGCTAATTTTCGGTATGTTACACCATCCATCTGCCATGCGGAGTCACCTAGTGCAG”, the binding signal is 5050 fluorescence intensity (a.u.).
The value for “GTTATCATGATTTATATTCCCAAGGTTTGACTTAAACATTCGGAGTCACCTAGTGCAG” was 11400 fluorescence intensity (a.u.); that for “CTGAGGACACTTAATGATTGATGCTCATAATATATTGTTTCGGAGTCACCTAGTGCAG” was 17300 fluorescence intensity (a.u.).
The value for “GAATACTGACAGTAAAGATGATTGCAGAATTAGCTCATAGCGGAGTCACCTAGTGCAG” was 19400 fluorescence intensity (a.u.); that for “TGGATCCTGATTGGATCCTGATTGGCGTTGCGGCCGTGTCCGGAGTCACCTAGTGCAG” was 65000 fluorescence intensity (a.u.).
In the case of “GCTAATTATAGTTTAATTAGGCTTAATAAATTTACAGTTTCGGAGTCACCTAGTGCAG”, the binding signal was 42300 fluorescence intensity (a.u.).
The value for “TAGAATTACTTACTAAATTGCTTGTTATATTGAAGATATTCGGAGTCACCTAGTGCAG” was 5790 fluorescence intensity (a.u.).
As to “TCTGATTAATTTGACGGCCACAAAATACTTAGTTTGGCAACGGAGTCACCTAGTGCAG”, the binding signal is 65000 fluorescence intensity (a.u.).
Take “CCCGTACGTGTTACCTAATCATGATGGGATGCCATAATACCGGAGTCACCTAGTGCAG”: the binding signal was 3570 fluorescence intensity (a.u.).
With “TTAAATTTAAATTTGAGATTGATTTTGAGATATTTTCAACCGGAGTCACCTAGTGCAG”, the binding signal was 38200 fluorescence intensity (a.u.).
The value for “AATAAAACTTACATGAGTTAATTGAGTGAGAAATTAATTCCGGAGTCACCTAGTGCAG” was 4550 fluorescence intensity (a.u.); that for “AAACTAACCAGGATCTGGTAATTGGAACGATCCCCATTCCCGGAGTCACCTAGTGCAG” was 4390 fluorescence intensity (a.u.); that for “TCTGACCTGTATACTAATTTATGACCATATACTTAATCAACGGAGTCACCTAGTGCAG” was 5380 fluorescence intensity (a.u.).
The value for “ACCCCGAGCTGATTATCTCTGAACGTACGATCAAGCCGTCCGGAGTCACCTAGTGCAG” was 6180 fluorescence intensity (a.u.); that for “TTAGATAGATTAATATGTGATAGATCTTCACAAACAGACACGGAGTCACCTAGTGCAG” was 54900 fluorescence intensity (a.u.); that for “GGCTTAATTGTTGATTAAACATCAGGCTCTTCTTGCATATCGGAGTCACCTAGTGCAG” was 54900 fluorescence intensity (a.u.).
Turning to “ATTTTCTCAATTTATCTCACTCATATAAACTCCAAATTGGCGGAGTCACCTAGTGCAG”, the binding signal was 6170 fluorescence intensity (a.u.).
The value for “CAGACTGACAAGTGACAAGCAGAGGGCATCTCAGTACGCGCGGAGTCACCTAGTGCAG” was 3390 fluorescence intensity (a.u.).
The value for “ACTAGCTAACTAAATTTGAAAGAGACTAGCTAGCTGCTTGCGGAGTCACCTAGTGCAG” was 6300 fluorescence intensity (a.u.); that for “CTCCACTAATTACTCCACCCAACCATTGGATTCAATGGGCCGGAGTCACCTAGTGCAG” was 21700 fluorescence intensity (a.u.).
As to “ATACTTGATTTAAAATGAAAACATAGACAAATGTATGGTACGGAGTCACCTAGTGCAG”, the binding signal was 23800 fluorescence intensity (a.u.).
Turning to “TATGATTTGTCTACGTTACAAACATAAACCTTTTCTTCTCCGGAGTCACCTAGTGCAG”, the binding signal was 11400 fluorescence intensity (a.u.).
The value for “TTGATTGTGTGCAACTGACTTTGTCCCCGTTCTATAATATCGGAGTCACCTAGTGCAG” was 8250 fluorescence intensity (a.u.); that for “TAGTCAATTACTACTAGGTATGTGCTATTCATAACCATGACGGAGTCACCTAGTGCAG” was 7320 fluorescence intensity (a.u.).
The value for “GTAATTATAATAATGAGTTACTGATCGAGAGGAGGAGAGGCGGAGTCACCTAGTGCAG” was 7580 fluorescence intensity (a.u.).
The value for “ATTCCTAAAATTATATGAATTTATGAGAAATTACGTAATGCGGAGTCACCTAGTGCAG” was 4300 fluorescence intensity (a.u.); that for “AAAGCATTCATGTTAATTTTCTCCTAACTCAAATCGAATGCGGAGTCACCTAGTGCAG” was 3260 fluorescence intensity (a.u.).
As to “GCCCACTCATAATTTCTCCCTTGATTTGTAAAGAAATAAGCGGAGTCACCTAGTGCAG”, the binding signal is 16000 fluorescence intensity (a.u.).
The value for “CTAAATTGAATCTATCCACTTTGCCTCCTAAACTCACCCCCGGAGTCACCTAGTGCAG” was 54600 fluorescence intensity (a.u.); that for “GTAATTAACAGCAATCAGCAAGTGGCCTAATTGCCAACCTCGGAGTCACCTAGTGCAG” was 56700 fluorescence intensity (a.u.).
The value for “CACTTAATTTGTTAATTAAATATATTTTCCAAACAAATTTCGGAGTCACCTAGTGCAG” was 39100 fluorescence intensity (a.u.).
The value for “TTTTGATTGACAGCGGAAATTACTCGATATTGTTCTTCAACGGAGTCACCTAGTGCAG” was 64300 fluorescence intensity (a.u.); that for “AATTGACGTAATTTCAGGTCGTATTTGTGGTGCAACAACCCGGAGTCACCTAGTGCAG” was 16600 fluorescence intensity (a.u.).
“TAAAATAAATCAAATTAATACAAGTGAGATATCTTAGTAACGGAGTCACCTAGTGCAG”: the binding signal was 6480 fluorescence intensity (a.u.).
The value for “TAAATTATTTTCTATTTATAAATATGTCGTTTGCCTTATTCGGAGTCACCTAGTGCAG” was 4180 fluorescence intensity (a.u.).
